# The campaign covered roughly 310,000 compounds. About 14,000 (4.5%) showed an effect of 50% or more. The effect is printed as a negative number. Only a selection was taken, and strong results are over-represented in it overall.
# Target: human ether-à-go-go-related gene (hERG) potassium channel (human, UniProt Q12809)
# Assay: primary screen, population patch clamp on CHO cells stably expressing hERG; higher = less effect of the substance
# 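Further: peak tail current of the secondary pulse compared with the same well before compound.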
# human ether-à-go-go-related gene (hERG) potassium channel, sequence (Q12809 whole entry, looked up): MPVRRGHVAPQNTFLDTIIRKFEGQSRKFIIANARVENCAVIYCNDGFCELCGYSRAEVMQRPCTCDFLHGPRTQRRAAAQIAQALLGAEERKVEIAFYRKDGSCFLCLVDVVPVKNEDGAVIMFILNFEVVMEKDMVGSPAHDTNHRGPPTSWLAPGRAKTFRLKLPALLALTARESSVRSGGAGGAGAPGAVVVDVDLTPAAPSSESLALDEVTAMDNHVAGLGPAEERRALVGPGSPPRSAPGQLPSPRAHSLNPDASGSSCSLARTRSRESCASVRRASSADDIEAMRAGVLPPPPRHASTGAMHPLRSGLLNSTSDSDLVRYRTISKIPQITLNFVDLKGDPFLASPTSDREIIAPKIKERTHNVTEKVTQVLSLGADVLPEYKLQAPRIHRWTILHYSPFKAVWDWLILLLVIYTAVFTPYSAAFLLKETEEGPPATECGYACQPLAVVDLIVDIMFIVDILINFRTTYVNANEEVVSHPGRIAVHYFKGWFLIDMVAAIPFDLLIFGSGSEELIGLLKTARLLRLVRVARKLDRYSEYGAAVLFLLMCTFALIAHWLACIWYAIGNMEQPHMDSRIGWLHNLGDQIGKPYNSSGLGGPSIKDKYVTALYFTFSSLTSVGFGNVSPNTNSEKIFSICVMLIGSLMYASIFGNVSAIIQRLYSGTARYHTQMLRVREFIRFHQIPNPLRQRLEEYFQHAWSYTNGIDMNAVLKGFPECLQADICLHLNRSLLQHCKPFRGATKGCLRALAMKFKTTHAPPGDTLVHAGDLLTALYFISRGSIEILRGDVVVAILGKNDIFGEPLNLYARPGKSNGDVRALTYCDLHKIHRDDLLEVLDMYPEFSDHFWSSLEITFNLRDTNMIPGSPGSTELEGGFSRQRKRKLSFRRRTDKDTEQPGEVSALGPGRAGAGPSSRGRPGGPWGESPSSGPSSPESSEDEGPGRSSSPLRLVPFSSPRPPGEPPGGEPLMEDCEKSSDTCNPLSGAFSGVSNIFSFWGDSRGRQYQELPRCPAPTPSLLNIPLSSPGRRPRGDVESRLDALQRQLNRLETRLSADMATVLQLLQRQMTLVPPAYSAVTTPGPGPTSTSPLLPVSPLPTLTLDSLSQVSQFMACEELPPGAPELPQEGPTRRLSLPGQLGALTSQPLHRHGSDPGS
row,Compound,"hERG current change (%, negative = inhibition) at 10uM [%]"
1,Cc1ccc(NC(=O)Cn2cnc3cc([N+](=O)[O-])ccc3c2=O)c(Cl)c1,16.4
2,COCCn1c(SCC(=O)Nc2ccc(Cl)cn2)nnc1-c1ccncc1,-54.2
3,O=C(O)c1cccc(N2C(=O)Nc3ccccc3N2O)c1,10.2
4,COc1ccccc1OCc1ccc(C(=O)c2ccccc2)cc1,17.1
5,CCOC(=O)C(=O)N/N=C/c1ccco1,11.3
6,CN(Cc1nc(-c2ccncc2)no1)S(=O)(=O)c1ccc(Cl)cc1,-55.5
7,COc1cccc(CCNCc2cccc(C(F)(F)F)c2)c1.O=C(O)C(=O)O,-3.46
8,CN1CCN(c2ccc(-c3cccc(NC(=O)COc4ccc(Cl)cc4Cl)c3)nn2)CC1,6.83
9,Cc1ccc(S(=O)(=O)N2[C@@H](c3cccc(Cl)c3)C(C(=O)O)=CC[C@H]2c2cccc(Cl)c2)cc1,3.05
10,COc1ccccc1C(=O)NCC(=O)NC(C)CCc1ccccc1 (stereo not drawn),1.99
11,CCCCn1c(N)c(Sc2ccc(C)cc2)c(=O)[nH]c1=O,2
12,COc1ccc(CCN2CCCC(CN(C)C(=O)c3ccoc3C)C2)cc1 (stereo not drawn),13.4
13,CCc1c(C)sc2nc3c(C(=O)N4CCOCC4)cc(C(=O)c4ccccc4O)cn3c(=O)c12,-10.7
14,CC(C(=O)NCCN1CCOCC1)c1ccc([N+](=O)[O-])cc1 (stereo not drawn),16.7
15,COc1ccc(C(=O)Nc2ccc(S(=O)(=O)N3CCCCC3)cc2)cc1OC,-9.83
16,Cc1cccc2sc(N(CCCN(C)C)C(=O)COc3ccc(Cl)cc3)nc12.Cl,-60.5
17,COc1ccc(OCC(=O)NCC(c2ccc(OC)cc2)N2CCCCC2)cc1 (stereo not drawn),-33.1
18,Cc1cccc(OCC(=O)Nc2ccc3oc(=O)ccc3c2)c1,8.55
19,c1csc(CNc2ncnc3nc[nH]c23)c1,-2.79
20,CCOC(=O)C1CCCCN1C(=O)CCc1c(C)nc2ncnn2c1C (stereo not drawn),1.42
21,Cc1c(C(=O)NNC(=O)c2csc(N3CCOCC3)n2)oc2ccccc12,-38.7
22,COc1ccc(OC)c(C(=O)c2coc3ccc(O)c(CN(C)C)c23)c1.Cl,-12.7
23,Cc1cccc2sc(N(CCCN(C)C)C(=O)c3ccc(S(=O)(=O)N4CCc5ccccc5C4)cc3)nc12.Cl,13.9
24,Cc1occc1C(=O)NNC(=S)NCc1ccccc1,6.47

row,Compound,"hERG current change (%, negative = inhibition) at 10uM [%]"
1,COc1ccc(CNC(=O)CCc2c(C)nc3cc(-c4ccccc4OC)nn3c2C)cc1,-37.7
2,COc1ccc(CN(C)C(C)C(=O)Nc2ccc(S(=O)(=O)N3CCCCC3)cc2)cc1F (stereo not drawn),-19.7
3,O=C(Nc1ccnn1C1CCN(C2CCC2)CC1)c1cccc(F)c1,-12.5
4,Cc1oc(-c2cccs2)nc1CN1CCN(CC(C)C)C(CCO)C1 (stereo not drawn),5.96
5,C#Cc1ccc(C(=O)NCc2ccc(N3CCCC3=O)cc2)cc1,20.2
6,CCS(=O)(=O)c1ncc(Cl)c(C(=O)Nc2ccc(S(=O)(=O)N(C)c3ccccc3)cc2)n1,15.5
7,Cc1ccc(-n2ncc3c2CC(C)(C)CC3NC(=O)c2ccc[n+]([O-])c2)cc1 (stereo not drawn),-1.89
8,O=C(Nc1ccc(Cc2ccncc2)cc1)c1cc([N+](=O)[O-])ccc1N1CCOCC1,-39
9,N#Cc1cccnc1N1CCN(C(=O)c2ccc3c(c2)S(=O)(=O)c2ccccc2C3=O)CC1,-22.7
10,CCOC(=O)Cn1c(=NC(=O)c2cccs2)sc2cc(C(=O)OC)ccc21,17.4
11,CCCNC(=O)OC[C@H]1O[C@H](CCO/N=C/C[C@@H]2C=C[C@H](OC(C)=O)[C@@H](COC(C)=O)O2)C=C[C@@H]1Oc1ccc(OC)cc1,-59.7
12,FC(F)(F)c1cccc(-c2nc3nc(Cl)c(Cl)nc3[nH]2)c1,30.4
13,CC(=O)NC(Cc1ccc(F)c(F)c1)C(=O)NC1CCN(C(=O)c2ccc(C)cc2)CC1 (stereo not drawn),-12.9
14,CC(C)c1cc(CN2CCN(Cc3ccc(F)c(F)c3)C(CCO)C2)[nH]n1 (stereo not drawn),-52.4
15,CCn1c(=N)n(CCO)c2ccccc21.Cl,5.84
16,N#Cc1nc(-c2ccco2)oc1N1CCOCC1,4.48
17,CCOC(=O)c1ccc2c(c1)n(CCO)c(C)[n+]2CC.[I-],10.6
18,CC(C)c1onc(C(=O)N2C(C)CCCC2C)c1[N+](=O)[O-] (stereo not drawn),18.8
19,Cc1ccc(Nc2cnn(C34CC5CC(CC(CC(=O)O)(C5)C3)C4)c(=O)c2Cl)cc1,12
20,Fc1ccccc1C1c2[nH]c3ccccc3c2CCN1CCCn1cccn1 (stereo not drawn),-46.4
21,CN1CCN(C(=O)N2c3ccccc3CCc3ccccc32)CC1,11.9
22,CCc1noc(C)c1C(=O)NC1CCCc2c1cnn2-c1ccc(C(C)(C)C)cc1 (stereo not drawn),10.2
23,COCCNC(=S)N1CCC(c2nc(-c3ccc(F)cc3)no2)CC1,-18.9
24,C/C=C/C1=CC(=O)C[C@H](c2ccc(Cl)cc2)C1,-63.9

row,Compound,"hERG current change (%, negative = inhibition) at 10uM [%]"
1,Cc1cc(C(=O)O)c(S(C)(=O)=O)s1,-1.18
2,Cl.NC1=NC2(CCCCC2)N(c2cccc(Cl)c2)C(N)=N1,27.9
3,CN(CC1CCCN(CCc2ccccc2F)C1)C(=O)c1ccoc1 (stereo not drawn),-66.7
4,COc1ccc(NC(=S)NN(C)C(=S)Nc2ccc(OC)cc2)cc1,26.1
5,O=C(Nc1cccc(Cl)c1)c1ccc(NCC2CCCO2)c([N+](=O)[O-])c1 (stereo not drawn),-2.53
6,COc1ccc(/C=N/Nc2nncc3ccccc23)c(OC)c1,10.7
7,Cc1sc2ncnc(NCc3cccs3)c2c1C,-61.7
8,c1ccc2oc(-c3[nH]ncc3CN3CCC(N4CCSCC4)CC3)cc2c1,-61.9
9,Cc1cccc(C)c1NC(=O)C(NC(=O)c1ccccn1)c1ccc([N+](=O)[O-])cc1 (stereo not drawn),7.6
10,CN(CCc1cnn(C)c1)Cc1cn(C)nc1-c1ccc2c(c1)OCCO2,5.94
11,CCn1nc(C)c(Br)c1-c1nc(-c2cccc(C)c2)no1,19.1
12,CSc1ccc(CN2CCN(S(=O)(=O)Cc3ccccc3)CC2)cc1,1.28
13,Fc1ccccc1-c1nc2c(s1)CCc1onc(-c3ccc(Br)cc3)c1-2,11.4
14,CCCCC[C@H]1CN(C2CCCCC2)C(=O)[C@@H]1CC(=O)NCc1ccccc1,-67.7
15,Cc1ccc(C)c(OCC(=O)N2CCN(Cc3ccc4c(c3)OCO4)CC2)c1,-23.3
16,OC(COc1ccc(Br)cc1)CN1CCN(c2ccccc2)CC1 (stereo not drawn),-21.2
17,CCCCN(C)CCCNC(=O)c1cn(C)c2ccc(S(=O)(=O)N(C)C3CCCCC3)cc2c1=O,-75
18,COC(=O)CCCC(=O)N1CCCC(N(C)CCc2ccccc2)C1 (stereo not drawn),-40.6
19,COc1ccc(CN2CCN(c3ccccn3)CC2)c(OC)c1C.O=C([O-])C(=O)[O-],-55.8
20,CCOc1ccc(C(O)(c2ccccc2)C(CN2CCCC2)c2ccccc2)cc1.Cl (stereo not drawn),-34
21,O=C(CNC(=O)c1ccc(OC(F)F)cc1)Nc1cccc(S(=O)(=O)N2CCCC2)c1,-70.3
22,O=c1cc(CSc2nnc(C3CC3)n2Cc2ccccc2)nc2sccn12,11.7
23,O=C(c1ccco1)N1CCN(C(=O)c2ccc(-c3cccc(C(F)(F)F)c3)o2)CC1,-79.9
24,Cc1cccn2c(=O)c(/C=C(\C#N)S(=O)(=O)c3ccccc3)c(N3CCN(c4ccccc4)CC3)nc12,9.12

row,Compound,"hERG current change (%, negative = inhibition) at 10uM [%]"
1,COc1ccc(S(=O)(=O)N(C)CC(=O)NCc2ccc3c(c2)OCO3)cc1,-8.31
2,O=C1/C(=C/c2cccnc2)CC/C1=C\c1cccnc1,-24.5
3,CSc1nnc2c3cc(C)ccc3n(Cc3ccccc3)c2n1,2.55
4,CCCCCCSc1ccc([C@H]2N[C@@](Cc3ccccc3)(C(=O)OC)[C@H]3C(=O)N(C)C(=O)[C@@H]23)cc1OC.O=C(O)C(F)(F)F,5.93
5,Cc1ccc2[nH]c(CN3CCC(CO)(CC4CCCCO4)CC3)c(C)c2c1 (stereo not drawn),-43.7
6,Cc1ccc(SCc2cc(=O)[nH]c(N3CCCCC3)n2)cc1,-8.62
7,O=C(CN1CCN(Cc2ccccc2F)C1=O)NCCc1ccc(Cl)cc1,-52.8
8,Cc1ccc(C(NC(=O)c2cccc(S(=O)(=O)N3CCN(C)CC3)c2)c2ccccc2)cc1 (stereo not drawn),-61.8
9,COC(=O)c1ccc(CN2CCC(CO)(Cc3ccccc3Cl)CC2)cc1,-64.8
10,CCc1ccc(-c2nc(CS(=O)CC(=O)NC3CCCCCC3)c(C)o2)cc1 (stereo not drawn),-7.44
11,CN1CCN(C(=O)c2cn(-c3ccccc3)nc2-c2cccnc2)CC1,-18.4
12,C=CCn1c(SCC(=O)Nc2c(C)n(C)n(-c3ccccc3)c2=O)nc2sc(C)c(C)c2c1=O,-31.4
13,C=CCn1c(=NC(=O)C2CCCCC2)sc2cc(NC(C)=O)ccc21,-2.15
14,COc1ccc(-c2[nH]ncc2CN2CCCCCCC2)c(OC)c1,-54.7
15,O=S(=O)(Cc1ccccc1)N1CCC(N2CCN(c3ccccc3)CC2)CC1,-22.7
16,Cc1ccc(NC(=O)c2cccc(N3C(=O)C4C5C=CC(C5)C4C3=O)c2)cc1C (stereo not drawn),-7.07
17,CCCCc1ccc2[nH]cc(CCN)c2c1.Cl,-9.69
18,Cl.O=C(/C=C/c1ccccc1)N1CCN(CC(O)COc2ccccc2)CC1 (stereo not drawn),-69.7
19,O=C(c1ccccc1)c1cccc(NC(=O)C2CC2)c1,0.476
20,O=C(O)c1ccccc1C(=O)c1ccc(Sc2ccc(Cl)cc2)c([N+](=O)[O-])c1,6.94
21,CCCCn1c(O)c(/C(CC)=N/N2CCCCC2c2cccnc2)c(=O)[nH]c1=S (stereo not drawn),-27

# — article PMC4336329 (PLoS ONE, 2015)
